Source: PubChem (National Center for Advancing Translational Sciences (NCATS))
Sampled rows, rich in hits. Any-hit rate of the full collection: about 4.7%.
D1 ag = human D1 receptor agonism; HEK293 T-REx D1 cells, calcium flux, agonist mode; P21728; AID 504660; activation, % at 2 µM; 360,000 tested, 1% active
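Agonism was scored from calcium flux recorded over 180 s (1 read/s) after pintool compound addition, following a 10-cycle baseline. Cells were inducible force-coupled HEK293 TREx D1, plated overnight at 30 C and loaded with no-wash calcium dye.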
D1 PAM = potentiators of human D1 dopamine receptor | P21728 | HEK293 TREx D1 cells, calcium flux, dopamine EC20 potentiation | potentiation, % at 10 µM | 360,000 tested, 0.036% active; in the data active = potentiation above about 30%
TRHR PAM = TRH receptor (human) allosteric enhancement; P34981; TRHR cells, fluo-8 calcium fluorescence, EC20 TRH enhancement; enhancement, % at 2 µM; 360,000 tested, 0.66% active; in the data active = enhancement above about 30%
Target sequence (P34981 whole entry, looked up): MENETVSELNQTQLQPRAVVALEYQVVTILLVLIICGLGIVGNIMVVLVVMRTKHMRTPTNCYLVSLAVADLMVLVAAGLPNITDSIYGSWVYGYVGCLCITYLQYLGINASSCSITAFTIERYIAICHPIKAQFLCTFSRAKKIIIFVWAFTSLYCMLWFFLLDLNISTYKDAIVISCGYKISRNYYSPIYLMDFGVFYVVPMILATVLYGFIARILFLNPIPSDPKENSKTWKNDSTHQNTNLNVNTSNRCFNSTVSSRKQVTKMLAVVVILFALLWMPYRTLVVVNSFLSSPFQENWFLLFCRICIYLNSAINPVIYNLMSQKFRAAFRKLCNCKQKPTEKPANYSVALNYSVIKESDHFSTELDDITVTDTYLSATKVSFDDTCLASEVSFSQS
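TRHR-expressing cells loaded with fluo-8 calcium dye were read kinetically (ex 480/em 530) during compound addition, then stimulated with an EC20 of TRH (10 nM final). Enhancement of the Gq-mediated intracellular calcium response was scored.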
TRHR ag = TRH receptor (human) agonism. AID 493084. TRHR cells, calcium flux fluo-8, FDSS agonist mode. P34981. 360,000 tested, 0.18% active. activation, % at 2 µM
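TRHR-expressing cells loaded with fluo-8 calcium dye; 23 nL library compound pin-transferred, kinetic FDSS fluorescence (Ex 480/Em 530) recorded about 180 s for agonist-induced calcium release, before a 10 nM TRH EC20 addition for potentiator mode.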
D1 antagonist = blocks dopamine activation of the human D1 receptor; activity change, negative = inhibition, % at 10 µM; P21728; AID 504652; HEK293 TREx D1 cells, calcium flux, dopamine EC80; hits give low values; 360,000 tested, 3.2% active; in the data active = activity change below about -30%
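Antagonism measured as reduced calcium response to an EC80 dopamine addition following 180 s compound pre-read; cells were inducible HEK293 Trex D1 plated overnight at 30 C, read kinetically at 1 cycle/sec.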
Hits are given with their value; i = inactive; nt = not tested or not shown. Rule as the data show it, unless noted: active = activation above about 30%; inactive = the rest.

SMILES | D1 ag | D1 PAM | TRHR PAM | TRHR ag | D1 antagonist
CC(=O)c1ccc(N2CCN(S(=O)(=O)c3ccc4c(c3)C(C)(C)C(=O)N4)CC2)cc1 | i | i | i | i | i
COc1ccc(NC(=O)c2c(C)oc3ccc(O)c(CN4CCCCCC4)c23)cc1 | i | i | i | i | i
NC(=O)C1CCN(c2csc3ccc(F)cc3c2=O)CC1 | i | i | i | i | i
CC(C)C(=O)Nc1ccc(-c2csc(-c3ccccc3)n2)cc1 | i | i | i | i | -38
CCOC(=O)N1CCc2c(sc3c2c(=O)n(Cc2ccccc2)c(=O)n3CC(=O)Nc2ccccc2F)C1 | i | i | i | i | i
CCOC(=O)C1=C(O)/C(=C/c2cn(CC(=O)N3CCCC3)c3ccccc23)SC1=Nc1ccccc1 | 32 | i | i | i | i
Cc1ccc(CN(Cc2ccco2)S(=O)(=O)c2ccc(S(=O)(=O)NCC3CCCO3)cc2)cc1 (configuration not stated) | i | i | i | i | -36
CCOc1cccc(-c2c(C(=O)N/N=C/c3ccncc3)nnn2-c2nonc2N)c1 | i | i | i | i | i
CC(C)N=c1c([N+](=O)[O-])nn(C)n1O | i | i | i | i | -58.1
Clc1ccc(OCCCNCc2ccccc2)c(Br)c1 | 93 | i | i | i | i
O=C(CN(C(=O)CNS(=O)(=O)c1ccc(F)cc1)c1ccc(F)cc1)NCc1ccco1 | i | i | i | i | -32
CCN(C(=O)c1nn(-c2ccc(OC)c(Cl)c2)c(=O)c2c1c1ccccc1n2C)c1cc(OC)ccc1OC | i | i | i | i | i
Cc1c(C(=O)Nc2ccc(Oc3ccccc3)cc2)sc2nc3n(c(=O)c12)CCC3 | i | i | i | i | -51
Fc1cc(Br)ccc1Nc1c2c(nc3nc(-c4cccs4)nn13)CCCC2 | i | i | i | i | i
Cc1ccc(C)c(S(=O)(=O)NCc2ccc(C(=O)N3CCCCCC3)cc2)c1 | i | i | i | i | -32
COc1ccccc1CNC(=O)c1cc2c(-c3ccc(Cl)cc3)nn(C)c2s1 | i | i | i | i | i
COc1ccc(N(Cc2cccs2)C(=O)Nc2ccccc2)cc1 | i | i | i | i | i
Cc1cccc(CSc2nc(=O)c3c(n2C)NC(=O)CC3c2cc(F)cc(F)c2)c1 (configuration not stated) | i | i | i | i | i
Cc1ccc(NC(=O)COc2ccccc2CNC(C)(C)CC(C)(C)C)cc1 | 62 | i | i | i | i
COc1ccc(NC(C)=O)cc1S(=O)(=O)N(C)Cc1c(C)nn(-c2ccccc2)c1C | i | i | i | i | -33
Cc1cc(C)c2c(N)c(C(=O)Nc3cccc(C)c3C)sc2n1 | i | i | i | i | -30.9
COc1ccc(S(=O)(=O)N2CCC(N3CCN(Cc4ccccc4)C(=O)C3=O)CC2)cc1 | i | i | i | i | i
FC(F)(F)c1ccc(NC(=S)NC2CCCCC2)cc1 | i | i | i | i | -43.9
N#CCCN(C(=O)COC(=O)c1ccc(S(=O)(=O)N2CCCC2)cc1)c1cccc(Cl)c1 | 31 | i | i | i | i
COc1ccc2c(c1)nc(SCC(=O)C(C)(C)C)n2C | i | i | i | i | i
SMILES | D1 ag | D1 PAM | TRHR PAM | TRHR ag | D1 antagonist
CCCCC[C@]12Cc3cc(OC)c(OC)cc3C(O1)c1c(cc(C)n(-c3ccccc3)c1=O)O2 | i | i | i | i | i
Nc1c(C(=O)NCCN2CCOCC2)c2nc3ccccc3nc2n1-c1cccc(F)c1 | i | i | i | i | -47.7
COc1ccc(C=O)cc1COc1ccccc1F | i | i | i | i | i
C/C(=N\NC(=O)c1nnn(-c2nonc2N)c1CN(C)c1ccccc1)c1cccc(O)c1 | i | i | i | i | -39
CC(=O)C1=C(O)C(=O)N(Cc2ccccc2)C1c1ccccc1F (configuration not stated) | i | i | i | i | i
CC(C)c1ccc(NC(=O)CN2C=NS(=O)(=O)c3ccccc32)cc1 | i | i | i | i | i
CCOc1ccc(C(=O)NCc2nc3cccnc3n2Cc2ccc(F)cc2)cc1OCC | i | i | i | i | i
CCn1ncc(Cl)c1C(=O)NC(=S)Nc1ccccc1Br | i | i | i | i | i
CCOc1ccc(CCNC(=O)c2cn(CC)c3ccc(S(=O)(=O)N4CCCCCC4)cc3c2=O)cc1OCC | i | i | i | i | i
CCOc1ccc(C(C(=O)NC2CCCC2)N(CCCO)C(=O)c2ccc(-c3ccccc3)[nH]2)cc1 (configuration not stated) | i | i | i | i | -30
CCn1c(COc2ccccc2C)nnc1SCc1nc2ccccc2c(=O)[nH]1 | i | i | i | i | -30
O=C1C2=C(C(=O)c3ccccc31)C1O[C@](CCCCN3C(=O)c4ccccc4C3=O)(Cc3c1ccc1ccccc31)O2 | i | i | i | i | i
N#CN1CCC(NC(=O)c2cccc(F)c2)CC1 | i | i | i | i | i
COc1ccc(CNC(=O)CSc2nnc(C)c3c(C)n(-c4ccccc4)nc23)c(OC)c1 | i | i | i | i | i
COc1cc(Cn2ncc3c4sc(C)cc4n(C)c3c2=O)cc(OC)c1 | i | i | i | i | i
C=C(C)c1cccc(C(C)(C)NC(=O)N2CCN(c3ccc(OC)cc3)CC2)c1 | i | i | i | i | -37
O=[N+]([O-])c1ccc(NCc2ccccc2)nc1 | i | i | i | i | -35
CCN1CCN(c2c(/C=C3\SC(=S)N(Cc4ccco4)C3=O)c(C)c(C#N)c(=O)n2C)CC1 | 235 | i | 32 | i | i
CN1CCN(c2ccc(NC(=O)c3ccc(C(F)(F)F)cc3)cn2)CC1 | i | i | i | i | -41.3
CC1CCN(CCCNC(=O)C2CCC(CNS(=O)(=O)c3cccc4nsnc34)CC2)CC1 (configuration not stated) | i | i | i | i | i
CCCCN(Cc1ccccc1)S(=O)(=O)c1ccc2c(c1)CCN2C(=O)C1CCC1 | i | i | i | i | i
COc1cc2[nH]c(=O)n(Cc3ccc(C(=O)N4CCN(c5cc(Cl)ccc5C)CC4)cc3)c(=O)c2cc1OC | i | i | i | i | i
COc1ccc(N(CC(=O)N/N=C/c2ccc(F)cc2)S(=O)(=O)c2ccccc2)cc1 | i | i | i | i | i
O=S(=O)(Nc1ccc(N2CCOCC2)nn1)c1ccccc1 | i | i | i | i | -47
CCOc1ccc(N(CC)C(=O)Cn2cnc3sc(C)c(S(=O)(=O)N4CCN(c5ncccn5)CC4)c3c2=O)cc1 | i | i | i | i | i
SMILES | D1 ag | D1 PAM | TRHR PAM | TRHR ag | D1 antagonist
Nc1cc[n+](CC(=O)Nc2ccccc2)cc1 | i | i | i | i | i
CCOC(=O)Cc1csc(NC(=O)c2sc3nc4c(C)cc(C)cc4cc3c2N)n1 | 85.5 | i | i | 37.7 | i
CCC1CN(C(=O)Nc2cccc3c2CCCC3)c2cc(C)ccc2O1 (configuration not stated) | i | i | i | i | -60
Cc1nn(-c2ccc(Br)cc2)c(=O)c2ccccc12 | i | i | i | i | i
CCCc1cc(=O)[nH]c(SCC(=O)N2CC3(C)CC2CC(C)(C)C3)n1 (configuration not stated) | i | nt | i | i | -46.9
CCOc1ccc(Cn2c(CNS(=O)(=O)c3cccs3)nc3cccnc32)cc1 | i | i | i | i | i
